Source: article PMC5540273 (PLoS ONE, 2017)

System: T1, NIM1
T1 construct: gene MGC42105
Details: concentration: 1 μM, replicates: in singlicate; n = 1
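Also: KINOMEscan kinase panel screen.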

Going from `COc1cc2ncn(-c3cc(OCC4CCCO4)c(C(N)=O)s3)c2cc1OC` (centres unmarked) [GSK204607] to `COc1cc2nccc(Nc3ccc(NC(=O)c4ccc(C)cc4)c(O)c3)c2cc1OC.Cl` [GW440132], the “%Inh” value falls from 23% to 7%.

First: COc1ccccc1-c1ccc2c(NC(=O)C3CC3)n[nH]c2n1 [SB-711239]
Second: O=C(Nc1n[nH]c2cc(-c3cccc(F)c3F)ccc12)C1CC1 [SB-733894]
The “%Inh” value of the first is higher: 19% for the first, 0% for the second.

`Cc1cccc(-c2cc(Nc3ccncc3)c3ccccc3n2)n1` [GSK223675] and `Cc1cccc(-c2nc(Nc3ccncc3)c3ccccc3n2)n1` [GW855857] are the same in “%Inh” value: 0% for the first, 0% for the second.

Going from `COc1ccc(Nc2nccc(-c3cccc(NC(=O)c4cc5cc(F)ccc5[nH]4)c3)n2)cc1` [GSK1229782] to `COc1cccc(NC(=O)NC2CCN(c3ccnc(Nc4ccc(F)cc4)n3)C2)c1` (centres unmarked) [GSK1379721], the “%Inh” value rises from 13% to 14%.

Compared with `COc1ccc(Nc2nccc(NCCNC(=O)Nc3ccccc3F)n2)cc1` [GSK1379901], `CCCc1ccc(S(=O)(=O)NC2CCN(c3ccnc(Nc4ccc(F)cc4)n3)C2)cc1` (centres unmarked) [GSK1379715] is higher in “%Inh” value: 9% for the first, 18% for the second.

Going from `NC(=O)c1nnc2ccccc2c1N` to `Nc1ncnc2[nH]c(-c3ccccc3)nc12` [AH5015], the “%Inh” value rises from 14% to 21%.

Compared with `CC(C)(C)c1ccc(C(=O)Nc2cn3cc(Cl)ccc3n2)cc1`, `CC(C)(C)c1ccc(C(=O)Nc2cn3cc(-c4cccnc4)ccc3n2)cc1` is higher in “%Inh” value: 0% for the first, 22% for the second.

Compared with `Cc1ccc(-c2cc(-c3c[nH]nc3-c3ccccn3)ccn2)cc1` [GW684088], `COc1cccc(-c2cc(-c3c[nH]nc3-c3ccccn3)ccn2)c1` [GW680338] is higher in “%Inh” value: 17% for the first, 21% for the second.

First: Cc1cc(N2Cc3ccccc3C2)nc(Nc2ccc(S(=O)(=O)N3CCOCC3)cc2)n1.Cl [GSK1669917]
Second: CS(=O)(=O)c1ccc(-c2c(-c3ncn[nH]3)sc(N3CCOCC3)c2C#N)cc1
The “%Inh” value of the first is lower: 6% for the first, 21% for the second.

First: Cc1ccccc1-n1cnc2c(N)ncnc21 [SKF-97510]
Second: CCn1c(-c2ccccn2)nc2cnccc21 [SB-736398]
The “%Inh” value of the first is lower: 0% for the first, 34% for the second.

`Fc1cccc(COc2nnc(-c3ccc4c(c3)CCO4)o2)c1` and `Cl.c1ccc(-c2n[nH]cc2-c2ccnc(-c3ccc(CN4CCOCC4)cc3)c2)nc1` [GW776245] are the same in “%Inh” value: 0% for the first, 0% for the second.

Going from `Cc1ccc(C(=O)Nc2ccc(Nc3ccnc4cc(-c5ccccn5)ccc34)cc2O)cc1.Cl` [GW440146] to `Cc1c(O)cccc1Nc1ccnc2ccc(C(F)(F)F)cc12.Cl` [GW466413], the “%Inh” value rises from 15% to 17%.

`COC(=O)c1c(-c2ccccc2)c2cc(OC)ccc2c(=O)n1Cc1ccccc1` and `COC(=O)c1c(-c2ccccc2)c2cc(C(=O)O)ccc2c(=O)n1Cc1ccccc1` are the same in “%Inh” value: 0% for the first, 0% for the second.

Compared with `O=C(O)COc1ncnc2cc(-c3ccc4[nH]ncc4c3)sc12`, `Cn1ccc2ncnc(Oc3ccc(Nc4nc5ccccc5[nH]4)cc3)c21` is lower in “%Inh” value: 26% for the first, 0% for the second.

Going from `COc1ccc(C2=C(Nc3cccc(C(=O)O)c3)C(=O)NC2=O)cc1` [SB-390765] to `COc1ccc(CNC(=O)NC2CCN(c3ccnc(Nc4cc(OC)c(OC)c(OC)c4)n3)C2)cc1` (centres unmarked) [GSK1379748], the “%Inh” value falls from 45% to 0%.

First: Clc1cc(Cl)cc(Nc2ccnc(Nc3cc(Cl)cc(Cl)c3)n2)c1 [GSK175726]
Second: O=C(Nc1ccccc1)Nc1cccc(Oc2ccc3nccn3n2)c1
The “%Inh” value of the first is lower: 0% for the first, 19% for the second.

First: Cc1c(Cn2ccn3c(=O)cc(N4CCOCC4)nc23)cccc1C(F)(F)F [GSK2289044]
Second: Cc1cc(NCC(c2ccccc2)c2ccccc2)nc(NCc2ccc(C(F)(F)F)cc2)n1 [GW497681]
The “%Inh” value of the first is lower: 7% for the first, 22% for the second.

System: NLK
Details: concentration: 1 μM, replicates: in singlicate; n = 1

Going from `COc1cc2ncn(-c3cc(OCC4CCCO4)c(C(N)=O)s3)c2cc1OC` (centres unmarked) [GSK204607] to `COc1cc2nccc(Nc3ccc(NC(=O)c4ccc(C)cc4)c(O)c3)c2cc1OC.Cl` [GW440132], the “%Inh” value falls from 15% to 0%.

First: COc1ccccc1-c1ccc2c(NC(=O)C3CC3)n[nH]c2n1 [SB-711239]
Second: O=C(Nc1n[nH]c2cc(-c3cccc(F)c3F)ccc12)C1CC1 [SB-733894]
The “%Inh” value of the first is lower: 15% for the first, 72% for the second.

First: Cc1cccc(-c2cc(Nc3ccncc3)c3ccccc3n2)n1 [GSK223675]
Second: Cc1cccc(-c2nc(Nc3ccncc3)c3ccccc3n2)n1 [GW855857]
The “%Inh” value of the first is lower: 10% for the first, 47% for the second.

First: COc1ccc(Nc2nccc(-c3cccc(NC(=O)c4cc5cc(F)ccc5[nH]4)c3)n2)cc1 [GSK1229782]
Second: COc1cccc(NC(=O)NC2CCN(c3ccnc(Nc4ccc(F)cc4)n3)C2)c1 (centres unmarked) [GSK1379721]
The “%Inh” value of the first is higher: 9% for the first, 0% for the second.

First: COc1ccc(Nc2nccc(NCCNC(=O)Nc3ccccc3F)n2)cc1 [GSK1379901]
Second: CCCc1ccc(S(=O)(=O)NC2CCN(c3ccnc(Nc4ccc(F)cc4)n3)C2)cc1 (centres unmarked) [GSK1379715]
The “%Inh” value of the first is higher: 7% for the first, 0% for the second.

First: NC(=O)c1nnc2ccccc2c1N
Second: Nc1ncnc2[nH]c(-c3ccccc3)nc12 [AH5015]
The “%Inh” value of the first is higher: 2% for the first, 0% for the second.

Compared with `CC(C)(C)c1ccc(C(=O)Nc2cn3cc(Cl)ccc3n2)cc1`, `CC(C)(C)c1ccc(C(=O)Nc2cn3cc(-c4cccnc4)ccc3n2)cc1` is higher in “%Inh” value: 0% for the first, 1% for the second.

Compared with `Cc1ccc(-c2cc(-c3c[nH]nc3-c3ccccn3)ccn2)cc1` [GW684088], `COc1cccc(-c2cc(-c3c[nH]nc3-c3ccccn3)ccn2)c1` [GW680338] is lower in “%Inh” value: 22% for the first, 6% for the second.

First: Cc1cc(N2Cc3ccccc3C2)nc(Nc2ccc(S(=O)(=O)N3CCOCC3)cc2)n1.Cl [GSK1669917]
Second: CS(=O)(=O)c1ccc(-c2c(-c3ncn[nH]3)sc(N3CCOCC3)c2C#N)cc1
The “%Inh” value of the first is higher: 7% for the first, 0% for the second.

First: Cc1ccccc1-n1cnc2c(N)ncnc21 [SKF-97510]
Second: CCn1c(-c2ccccn2)nc2cnccc21 [SB-736398]
The “%Inh” value of the first is higher: 15% for the first, 0% for the second.

First: Fc1cccc(COc2nnc(-c3ccc4c(c3)CCO4)o2)c1
Second: Cl.c1ccc(-c2n[nH]cc2-c2ccnc(-c3ccc(CN4CCOCC4)cc3)c2)nc1 [GW776245]
The “%Inh” value of the first is higher: 6% for the first, 0% for the second.

Compared with `Cc1ccc(C(=O)Nc2ccc(Nc3ccnc4cc(-c5ccccn5)ccc34)cc2O)cc1.Cl` [GW440146], `Cc1c(O)cccc1Nc1ccnc2ccc(C(F)(F)F)cc12.Cl` [GW466413] is lower in “%Inh” value: 22% for the first, 0% for the second.

`COC(=O)c1c(-c2ccccc2)c2cc(OC)ccc2c(=O)n1Cc1ccccc1` and `COC(=O)c1c(-c2ccccc2)c2cc(C(=O)O)ccc2c(=O)n1Cc1ccccc1` are the same in “%Inh” value: 0% for the first, 0% for the second.

First: O=C(O)COc1ncnc2cc(-c3ccc4[nH]ncc4c3)sc12
Second: Cn1ccc2ncnc(Oc3ccc(Nc4nc5ccccc5[nH]4)cc3)c21
The “%Inh” value of the first is lower: 0% for the first, 4% for the second.

First: COc1ccc(C2=C(Nc3cccc(C(=O)O)c3)C(=O)NC2=O)cc1 [SB-390765]
Second: COc1ccc(CNC(=O)NC2CCN(c3ccnc(Nc4cc(OC)c(OC)c(OC)c4)n3)C2)cc1 (centres unmarked) [GSK1379748]
The “%Inh” value of the first is lower: 1% for the first, 17% for the second.

First: Clc1cc(Cl)cc(Nc2ccnc(Nc3cc(Cl)cc(Cl)c3)n2)c1 [GSK175726]
Second: O=C(Nc1ccccc1)Nc1cccc(Oc2ccc3nccn3n2)c1
The “%Inh” value of the first is lower: 17% for the first, 22% for the second.

First: Cc1c(Cn2ccn3c(=O)cc(N4CCOCC4)nc23)cccc1C(F)(F)F [GSK2289044]
Second: Cc1cc(NCC(c2ccccc2)c2ccccc2)nc(NCc2ccc(C(F)(F)F)cc2)n1 [GW497681]
The “%Inh” value of the first is higher: 27% for the first, 0% for the second.
